High-throughput results: PubChem BioAssay, The Scripps Research Institute Molecular Screening Center
Rows were chosen to be rich in hits. Some 0.81% of all compounds tested hit in one or more screens of this group.
COUP-TFII inh – NR2F2 (human) inhibition, primary screen | HEK293T NGFI-A luciferase reporter, luminescence | inhibition, % at 8.6 µM | hit rate 0.7% among 370,000 | AID 686940;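 active = inhibition above a per-plate cutoff, mean inhibition of test wells between control levels plus 3 SD, cut at about 38% in these data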;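 note: cells cotransfected with COUP-TFII expression vector driving the NGFI-A reporter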
NR5A2 inv ag – suppresses constitutive activity of human LRH-1. inhibition, % at 3.6 µM. hit rate 0.13% among 360,000. HEK293T StAR-luciferase reporter, LRH-1 transfected, 24 h. O00482. AID 602396;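 active = inhibition above the mean inhibition of all tested compounds plus 3 SD, cut at about 73% in these data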
Target sequence (O00482 whole entry, looked up): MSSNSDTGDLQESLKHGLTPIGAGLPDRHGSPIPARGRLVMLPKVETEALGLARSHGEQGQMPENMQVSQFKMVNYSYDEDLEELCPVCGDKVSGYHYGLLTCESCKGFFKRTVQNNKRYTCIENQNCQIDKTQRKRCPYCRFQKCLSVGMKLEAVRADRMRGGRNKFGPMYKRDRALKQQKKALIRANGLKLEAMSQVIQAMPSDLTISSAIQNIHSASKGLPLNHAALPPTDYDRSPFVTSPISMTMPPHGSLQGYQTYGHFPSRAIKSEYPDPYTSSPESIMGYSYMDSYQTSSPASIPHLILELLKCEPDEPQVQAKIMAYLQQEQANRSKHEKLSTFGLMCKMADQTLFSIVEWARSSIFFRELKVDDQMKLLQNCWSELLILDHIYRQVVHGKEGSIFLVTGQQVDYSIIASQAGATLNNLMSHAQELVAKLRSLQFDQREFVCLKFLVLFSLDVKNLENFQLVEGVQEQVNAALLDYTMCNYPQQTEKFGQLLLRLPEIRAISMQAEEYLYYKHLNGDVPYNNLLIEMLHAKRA
SRC3 inh – inhibits human SRC3 coactivator | inhibition, % at 3.6 µM | HEK293 GAL4-SRC3 luciferase reporter, luminescence | Q9Y6Q9 | hit rate 0.17% among 360,000 | AID 588352;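 active = inhibition above a per-campaign cutoff, the mean of all compounds plus 3 SD, cut at about 60% in these data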;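 note: higher means less SRC3-driven luciferase light from the GAL4 reporter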
NCOA1 inh – human NCOA1 inhibition. Q15788. HEK293 GAL4-SRC1 luciferase reporter, luminescence. inhibition, % at 3.6 µM. hit rate 0.12% among 360,000;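 active = inhibition above the campaign mean plus 3 SD, with each screening campaign given its own cutoff, cut at about 60% in these data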
SRC2 inh – human SRC2 (NCOA2) inhibition; Q15596; HEK293 GAL4-SRC2 luciferase reporter, luminescence; inhibition, % at 9 µM; hit rate 0.17% among 370,000; AID 651957;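 active = inhibition above the mean inhibition of all tested compounds plus 3 SD, set per campaign, cut at about 52% in these data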
VP16 Luc counter – VP16 inhibition counter-screen for COUP-TFII; shares compounds with COUP-TFII inh; HEK293 Gal4-VP16 luciferase reporter, luminescence; inhibition, % at 8.5 µM; hit rate 25% among 2,500; AID 687007; in the data active = inhibition above about 13%
COUP-TFII conf – COUP-TFII (NR2F2) inhibition, confirmation assay | inhibition, % at 8.5 µM | hit rate 45% among 2,500 | shares compounds with COUP-TFII inh | HEK293 NGFI-A luciferase reporter, luminescence;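 active = mean inhibition over three repeats above a set limit taken from the earlier primary screen, cut at about 38% in these data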
Of the large screens only hits and unclear results are named; the others gave an inactive call (follow-up assays come after a bar, where shown).

O=C(CCCc1ccccc1)c1ccc2c(c1)OCCO2	COUP-TFII inh 84.8, SRC3 inh 69.7, NCOA1 inh 70.7, SRC2 inh 74.8 | VP16 Luc counter 48.9 | COUP-TFII conf 89.5
CC(C)(C)c1ccc(C(=O)Nc2ccc(CN3CCS(=O)(=O)CC3)cc2)cc1	COUP-TFII inh 47 | VP16 Luc counter inactive | COUP-TFII conf inactive
Cc1ccccc1C(=O)N[C@@H](Cc1cccnc1)C(=O)N1CCC[C@H]1C(=O)NC1CCCC1	none (no result: NR5A2 inv ag, SRC3 inh, NCOA1 inh)
COc1ccc(N2C(=O)c3[nH]nc(-c4ccccc4)c3C2c2ccc(Br)cc2)cc1 (stereo not drawn)	none (no result: NR5A2 inv ag, SRC3 inh, NCOA1 inh)
COc1ccc(C)cc1Nc1n[n+](-c2ccccc2)c(-c2c(OC)ccc3ccccc23)s1	COUP-TFII inh 43 | VP16 Luc counter inactive | COUP-TFII conf inactive
O=[N+]([O-])c1ccc(N=Nc2c(Cl)cc(O)cc2Cl)cc1	COUP-TFII inh 64 | VP16 Luc counter inactive | COUP-TFII conf 49
CC[n+]1ccccc1/C=C/c1ccc(N(C)C)cc1	COUP-TFII inh 66 | VP16 Luc counter inactive | COUP-TFII conf 50
CC(=O)C[C@H](O)CC(=O)[C@H]1OC(=O)CC/C=C\Cc2ccccc21	none
COc1cc2c(cc1OC)C(c1ccc(-c3ccc(Cl)cc3Cl)o1)=NCC2	COUP-TFII inh 62 | VP16 Luc counter inactive | COUP-TFII conf 42
COc1cc(NC(=O)COc2cc(O)c3c(c2)OC(C)(C)CC3=O)cc(OC)c1OC	COUP-TFII inh 81.3 | VP16 Luc counter inactive | COUP-TFII conf 80.6
Cc1cc(C)c(C#N)c(SCc2nnc(-c3ccccc3[N+](=O)[O-])o2)n1	none
CC(=O)c1cccc(NC(=O)C2=CN3CCS(=O)(=O)N=C3C=C2)c1	none
O=C(c1ccc(Oc2ccc([N+](=O)[O-])cc2)cc1)N1CCCCCC1	COUP-TFII inh 47 | VP16 Luc counter inactive | COUP-TFII conf inactive
COc1ccc(NS(=O)(=O)c2cccc(C(=O)NNC(=O)c3ccc(=O)[nH]c3)c2)cc1	none
CN1C/C(=C\c2ccc(N3CCOCC3)cc2)C(=O)/C(=C/c2ccc(N3CCOCC3)cc2)C1	none
O=C(c1cc(S(=O)(=O)N2CCN(c3ccccc3)CC2)ccc1Cl)N1CCCC(C(F)(F)F)C1 (stereo not drawn)	COUP-TFII inh 46 | VP16 Luc counter inactive | COUP-TFII conf inactive
COc1cccc(-n2cc(CN(C)Cc3nc(Cc4cccc(F)c4)no3)cn2)c1	none
CC(=O)c1ccc(OCc2cc(C(=O)N3CCC(c4ccncc4)CC3)no2)cc1	none
CC(=O)c1cccc(OCc2cc(C(=O)NCCC3=CCCCC3)no2)c1	none
COc1ccc(C(=O)c2ccccc2)c2c(O)ccc(C(=O)c3ccccc3)c12	COUP-TFII inh 43 | VP16 Luc counter inactive | COUP-TFII conf 63
CS(=O)(=O)N(CCc1ccccc1)CC(=O)N1CCN(Cc2ccc3c(c2)OCO3)CC1	none
COc1ccc(CNC(=O)c2cccc3c(-c4cccnc4)coc23)cc1OC	COUP-TFII inh 81.6 | VP16 Luc counter inactive | COUP-TFII conf 74.7
CCOC(=O)N[C@H](C(=O)N1CCC[C@H]1C(=O)NC1CCCC1)c1ccccc1	none (no result: NR5A2 inv ag, SRC3 inh, NCOA1 inh)
Cc1ccc(-n2c(-c3ccc(Br)cc3)c[n+]3c2CCc2ccc4cccnc4c2-3)cc1	COUP-TFII inh 88, NR5A2 inv ag 100, SRC3 inh 83, NCOA1 inh 75 | VP16 Luc counter 33 | COUP-TFII conf 89
Cc1cc(C(=O)COC(=O)C2=COCCO2)c(C)n1-c1ccccc1	COUP-TFII inh 65 | VP16 Luc counter 16 | COUP-TFII conf 74
COc1ccc(-n2c(SCC(=O)NNC(=S)Nc3ccccc3)nc3ccccc3c2=O)cc1	none (no result: NR5A2 inv ag, SRC3 inh, NCOA1 inh)
O=C(N/N=C/c1sc(N2CCOCC2)nc1-c1ccccc1)c1cccc(S(=O)(=O)N2CCCC2)c1	COUP-TFII inh 37.6, NR5A2 inv ag 85.5, SRC3 inh 76.0, NCOA1 inh 65.3 | VP16 Luc counter inactive | COUP-TFII conf 66.8
Nn1cnnc1SCC(=O)Nc1ccc(C2CCCCC2)cc1	none
O=C(Nc1nc(-c2ccc(S(=O)(=O)N3CCCCCC3)cc2)cs1)c1cccs1	COUP-TFII inh 55 | VP16 Luc counter inactive | COUP-TFII conf inactive
O=C(NCCc1ccccc1)c1ccc2c(c1)OCCCO2	COUP-TFII inh 88.0, NR5A2 inv ag 78.2, SRC3 inh 74.2, NCOA1 inh 74.2, SRC2 inh 88.4 | VP16 Luc counter 71.9 | COUP-TFII conf 90.8
CCN1C(=C(C#N)C#N)C=Cc2cc(C)ccc21	none
COc1ccc(/C=C2/CSC/C(=C/c3ccc(OC)c(OC)c3)C2=O)cc1OC	COUP-TFII inh 73 | VP16 Luc counter 57 | COUP-TFII conf 97
O=C(c1ccc(Cn2ccc([N+](=O)[O-])n2)cc1)N1CCN(Cc2ccccc2)CC1	none
COc1ccc(CN(C)C(=O)c2cccc(S(=O)(=O)N3CCN(c4ccccc4)CC3)c2)c(OC)c1OC	COUP-TFII inh 41 | VP16 Luc counter inactive | COUP-TFII conf inactive
CC(=O)c1ccc(NC(=O)c2ccc(C)c(S(=O)(=O)N3CCOCC3)c2)cc1	none
COC(=O)c1cc(S(=O)(=O)N2CCCN(C(C)=O)CC2)cn1C	none (no result: NR5A2 inv ag, SRC3 inh, NCOA1 inh)
Cc1ccccc1C(=O)Nc1ccnn1C1CCN(C(C)Cc2ccccc2F)CC1 (stereo not drawn)	none
COc1ccc(-n2c(C)nnc2SCC(=O)Nc2ccccc2F)cc1	none
C(=Cc1cccnc1)c1ccncc1	none
S=C(NCCCc1cnc[nH]1)NCCCN(Cc1ccc(Cl)cc1)c1ccc(Br)cn1	COUP-TFII inh 38, NR5A2 inv ag 94 | VP16 Luc counter inactive | COUP-TFII conf inactive
COc1ccc2c(C=O)c[nH]c2c1	none
Cc1ccc(-c2cc3onc(-c4ccccc4)c3c(=O)n2C)cc1	COUP-TFII inh 43 | VP16 Luc counter 34 | COUP-TFII conf 72
COc1cc2c(cc1OC)C(c1ccc(-c3ccc(Cl)c(Cl)c3)o1)=NCC2	COUP-TFII inh 51 | VP16 Luc counter inactive | COUP-TFII conf 46
CCc1ccc(-c2nc(CN3CCC(C(=O)N4CCN(c5ccccc5)CC4)CC3)c(C)o2)cc1	COUP-TFII inh 42 | VP16 Luc counter inactive | COUP-TFII conf inactive
C=CCN=C1NC(c2cccc(Cl)c2)C(C(=O)OC)=C(C)N1C (stereo not drawn)	none (no result: NR5A2 inv ag, SRC3 inh, NCOA1 inh)
O=C(c1cc(COc2cccc(C(F)(F)F)c2)on1)N1CCC(c2ccncc2)CC1	COUP-TFII inh 45.6 | VP16 Luc counter inactive | COUP-TFII conf inactive
CCOc1ccc(-c2cc(CCCC(=O)NCCCOC)no2)cc1	COUP-TFII inh 59, SRC2 inh 69 | VP16 Luc counter 23 | COUP-TFII conf inactive
